Test results reported in PubChem BioAssay.
The source made the active and inactive calls.

Assays:
Albumin (Bos taurus) = Albumin (Bos taurus) (UniProt P02769); assay: compounds binding labelled BSA control protein – biochemical, small-molecule microarray, Alexa647 label, 635/667 nm fluorescence, artefact control for SMM control protein annotation, profiling panel (AID 1118); details: BSA-A647 binding, fluorescence 635 nm, higher = more signal;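 note: score merges 667 nm emission intensity and signal-to-noise per printed compound spot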
[1] = probe aXIP binding to arrayed compounds – biochemical, NeuroSMM set, 635/667 nm fluorescence, primary screen (AID 1119); details: small-molecule microarray, higher = more signal, called active from +8 up or from −8 down;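 note: probe is the protein aXip251-270 applied at 1 µg/mL to compound-printed slides; binding of probe to printed compounds measured as 667 nm fluorescence plus signal to noise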
[2] = probe aNOTCH3 binding on compound microarray – biochemical, small-molecule microarray, 635/667 nm fluorescence, primary screen (AID 1120); details: higher = more signal;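 note: probe is a biotin-tagged antibody raised against NOTCH3 rather than NOTCH3 protein; score merges spot fluorescence near 667 nm with spot signal to noise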
[3] = probe aNOTCH2 binding on compound microarray – biochemical, small-molecule microarray, 635/667 nm fluorescence, primary screen (AID 1121); details: higher = more signal;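 note: score merges feature fluorescence read at 667 nm with its signal to noise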
[4] = target: Carbonic anhydrase 2 (Homo sapiens) (UniProt P00918); assay: compounds binding carbonic anhydrase 2 – biochemical, small-molecule microarray, Alexa647-labelled CAII, profiling panel (AID 1122); details: CAII-A647 binding fluorescence, higher = more signal
[5] = COS7 lysate on small-molecule microarray, probe aHis, 635 nm (AID 1123); details: COS7 cell lysate, fluorescence, higher = more signal;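 note: z-score combines 667nm fluorescence intensity with signal-to-noise per printed compound spot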
[6] = probe aLAP1 signal on lysate-treated microarray – cell lysate, small-molecule microarray, COS7 lysate, primary screen (AID 1124); details: probe aLAP1, fluorescence, higher = more signal;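 note: lysate comes from COS7 cells expressing LAP1 and is applied at 0.3 µg/mL; score merges spot fluorescence near 667 nm with signal-to-noise over triplicate slides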
Sam68 (KHDRBS1) = assay: compounds binding KHDRBS1 protein – biochemical, small-molecule microarray, 635 nm fluorescence, primary screen (AID 1125); details: higher = more signal;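 note: score merges 667 nm channel intensity with signal to noise over triplicate slides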
[7] = test system: Chordin-like protein 2 (CHRDL2); assay: compounds binding chordin-like 2 – biochemical, small-molecule microarray, 635 nm fluorescence, primary screen (AID 1126); details: fluorescence 635 nm, higher = more signal;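 note: printed compound slides probed with Chrdl2 protein at 4 µg/mL for 1 h at 4 C; score merges 667 nm emission intensity with signal to noise over three replicate slides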
[8] = target: Concanavalin-A (Canavalia ensiformis) (UniProt P02866); assay: compounds binding concanavalin A lectin – biochemical, small-molecule microarray, Alexa647 label, 635 nm, artefact control for SMM control protein annotation, primary screen (AID 1127); details: ConA-A647 binding fluorescence, higher = more signal;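 note: z combines 667 nm emission intensity with signal-to-noise across three replicate slides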
[9] = compounds binding Alexa647 anti-His antibody – biochemical, small-molecule microarray, 635 nm fluorescence, artefact control for SMM control protein annotation, primary screen (AID 1128); details: higher = more signal;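 note: score merges feature fluorescence with signal-to-noise for each printed compound spot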
[10] = test system: Human papillomavirus type 1a E7 protein (residues 1-88); assay: HPV1a E7 small-molecule binders, primary screen, biochemical, small-molecule microarray, residues 1-88, 635 nm (AID 1129); details: small-molecule microarray binding, fluorescence 635 nm; higher = more signal
[11] = target: Focal adhesion kinase 1 (Homo sapiens) (UniProt Q05397); assay: PTK2 protein binding on printed compound slides – biochemical, small-molecule microarray, 635/667 nm fluorescence, BSA, DTT, primary screen (AID 1130); details: 635 nm fluorescence, higher = more signal;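 note: composite of spot emission at 667 nm and signal to noise over triplicate slides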
[12] = test system: Fibrinogen (Alexa647-labelled); assay: Alexa647-fibrinogen binding to printed small molecules – biochemical, small-molecule microarray, 635/667 nm fluorescence, artefact control for SMM control-protein annotation, profiling panel (AID 1131); details: fibrinogen-A647 binding fluorescence, higher = more signal;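 note: z-score merges 667 nm fluorescence with per-spot signal-to-noise over triplicate slides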
[13] = target: Follistatin (Homo sapiens) (UniProt P19883); assay: FST protein binding to printed compounds – biochemical, small-molecule microarray, 635/667 nm fluorescence, primary screen (AID 1132); details: 635 nm fluorescence, higher = more signal
[14] = target: Fibroblast growth factor 2 (Homo sapiens) (UniProt P09038); assay: basic fibroblast growth factor binding to printed compounds – biochemical, small-molecule microarray, 635/667 nm fluorescence, primary screen (AID 1133); details: FGF2, fluorescence 635/667, higher = more signal
[15] = JC-1 mitochondrial potential readout, lung cancer cells – cell-based, A549, JC-1 fluorescence, basal, 24 h, 100 nL, profiling panel (AID 1138); details: higher = more signal;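 note: A549 lung adenocarcinoma cells under basal conditions with no added stimulus; test concentration not given here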
Lefty1 = Lefty1 protein binding to printed compounds – biochemical, small-molecule microarray, 635/667 nm fluorescence, primary screen (AID 1139); details: fluorescence 635/667, higher = more signal
[16] = test system: wheat germ agglutinin (Triticum aestivum), Alexa647-labelled; assay: Alexa647-WGA lectin binding to printed small molecules – biochemical, small-molecule microarray, 635/667 nm fluorescence, artefact control for SMM control-protein annotation, profiling panel (AID 1140); details: WGA-A647 binding, 635 nm fluorescence, higher = more signal;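 note: score merges 667 nm feature emission with signal to noise over triplicate slides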
[17] = target: Luciferin 4-monooxygenase (Photinus pyralis) (UniProt P08659); assay: inhibition of purified Photinus pyralis luciferase – biochemical, luminescence, purified enzyme, 2006 set, primary screen (AID 1141); details: purified firefly luciferase, SteadyGlo luminescence, 30 min; higher = more signal, called active from +8 up or from −8 down;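 note: cell-free assay with purified firefly luciferase at 100 ng per well in PBS; test concentration not given here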
Sequence of Luciferin 4-monooxygenase (Photinus pyralis) (P08659 whole entry, looked up): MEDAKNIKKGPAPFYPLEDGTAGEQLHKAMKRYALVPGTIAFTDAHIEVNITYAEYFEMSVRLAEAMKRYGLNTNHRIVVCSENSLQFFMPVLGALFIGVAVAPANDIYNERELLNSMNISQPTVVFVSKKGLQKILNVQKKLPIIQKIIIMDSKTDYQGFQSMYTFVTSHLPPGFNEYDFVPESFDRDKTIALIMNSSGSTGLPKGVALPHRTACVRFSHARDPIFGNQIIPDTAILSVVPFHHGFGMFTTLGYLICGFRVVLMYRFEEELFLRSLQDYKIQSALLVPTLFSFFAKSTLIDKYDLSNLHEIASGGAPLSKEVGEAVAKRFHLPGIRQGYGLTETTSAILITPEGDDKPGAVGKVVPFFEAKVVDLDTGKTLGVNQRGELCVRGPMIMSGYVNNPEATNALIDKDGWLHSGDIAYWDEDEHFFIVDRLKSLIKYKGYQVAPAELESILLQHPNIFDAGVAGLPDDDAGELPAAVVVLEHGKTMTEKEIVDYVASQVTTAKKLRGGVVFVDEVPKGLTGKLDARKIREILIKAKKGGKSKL

Sequence of Follistatin (Homo sapiens) (P19883 whole entry, looked up): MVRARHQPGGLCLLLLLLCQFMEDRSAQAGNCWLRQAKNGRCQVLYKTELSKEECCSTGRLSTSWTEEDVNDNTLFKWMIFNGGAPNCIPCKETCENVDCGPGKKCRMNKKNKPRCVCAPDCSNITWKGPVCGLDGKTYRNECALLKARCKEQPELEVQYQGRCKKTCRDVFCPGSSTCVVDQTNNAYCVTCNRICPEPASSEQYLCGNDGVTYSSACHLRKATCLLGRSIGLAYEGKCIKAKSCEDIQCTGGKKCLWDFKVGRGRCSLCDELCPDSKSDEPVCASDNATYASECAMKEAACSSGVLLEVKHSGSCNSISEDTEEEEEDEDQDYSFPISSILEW
Sequence of Concanavalin-A (Canavalia ensiformis) (P02866 whole entry, looked up): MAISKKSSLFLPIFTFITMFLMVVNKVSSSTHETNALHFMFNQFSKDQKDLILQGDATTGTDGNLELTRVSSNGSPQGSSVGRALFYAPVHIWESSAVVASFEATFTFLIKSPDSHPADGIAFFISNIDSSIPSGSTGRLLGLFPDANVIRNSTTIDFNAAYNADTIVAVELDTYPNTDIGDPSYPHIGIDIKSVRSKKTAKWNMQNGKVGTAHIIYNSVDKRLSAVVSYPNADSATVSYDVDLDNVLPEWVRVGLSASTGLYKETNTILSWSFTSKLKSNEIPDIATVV
Sequence of Fibroblast growth factor 2 (Homo sapiens) (P09038 whole entry, looked up): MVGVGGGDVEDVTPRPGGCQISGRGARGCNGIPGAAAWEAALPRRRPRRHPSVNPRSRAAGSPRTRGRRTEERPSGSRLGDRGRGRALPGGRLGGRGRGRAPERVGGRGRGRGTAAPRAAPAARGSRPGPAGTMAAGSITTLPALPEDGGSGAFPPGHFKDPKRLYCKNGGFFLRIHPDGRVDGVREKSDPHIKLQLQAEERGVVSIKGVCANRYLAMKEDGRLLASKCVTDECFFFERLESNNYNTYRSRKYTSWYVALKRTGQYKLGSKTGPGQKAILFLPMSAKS
Sequence of Focal adhesion kinase 1 (Homo sapiens) (Q05397 whole entry, looked up): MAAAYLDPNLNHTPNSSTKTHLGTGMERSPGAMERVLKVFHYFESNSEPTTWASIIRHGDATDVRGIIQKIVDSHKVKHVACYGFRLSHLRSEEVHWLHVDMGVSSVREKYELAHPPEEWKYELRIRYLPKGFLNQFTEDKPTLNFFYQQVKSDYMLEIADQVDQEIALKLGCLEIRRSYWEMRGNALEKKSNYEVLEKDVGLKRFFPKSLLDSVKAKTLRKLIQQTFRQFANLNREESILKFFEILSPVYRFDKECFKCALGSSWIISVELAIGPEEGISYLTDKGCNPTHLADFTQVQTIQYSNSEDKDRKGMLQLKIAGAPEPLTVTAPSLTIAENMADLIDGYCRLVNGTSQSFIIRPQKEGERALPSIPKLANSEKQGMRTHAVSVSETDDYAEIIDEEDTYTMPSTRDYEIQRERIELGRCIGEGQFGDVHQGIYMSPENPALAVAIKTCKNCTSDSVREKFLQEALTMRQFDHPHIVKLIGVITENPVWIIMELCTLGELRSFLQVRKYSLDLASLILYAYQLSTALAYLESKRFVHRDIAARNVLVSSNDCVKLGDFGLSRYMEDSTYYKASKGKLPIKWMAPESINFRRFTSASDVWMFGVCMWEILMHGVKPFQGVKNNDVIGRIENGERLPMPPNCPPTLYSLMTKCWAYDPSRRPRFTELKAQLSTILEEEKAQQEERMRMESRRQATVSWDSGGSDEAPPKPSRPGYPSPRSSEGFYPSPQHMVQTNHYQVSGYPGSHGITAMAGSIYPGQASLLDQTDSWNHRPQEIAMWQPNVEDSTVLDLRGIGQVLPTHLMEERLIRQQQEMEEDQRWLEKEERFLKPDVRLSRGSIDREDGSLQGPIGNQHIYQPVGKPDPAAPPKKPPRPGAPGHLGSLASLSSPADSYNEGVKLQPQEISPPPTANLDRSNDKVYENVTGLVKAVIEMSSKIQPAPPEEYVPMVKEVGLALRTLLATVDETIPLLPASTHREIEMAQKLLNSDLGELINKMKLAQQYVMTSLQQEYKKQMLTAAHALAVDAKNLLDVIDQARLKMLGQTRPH
Sequence of Albumin (Bos taurus) (P02769 whole entry, looked up): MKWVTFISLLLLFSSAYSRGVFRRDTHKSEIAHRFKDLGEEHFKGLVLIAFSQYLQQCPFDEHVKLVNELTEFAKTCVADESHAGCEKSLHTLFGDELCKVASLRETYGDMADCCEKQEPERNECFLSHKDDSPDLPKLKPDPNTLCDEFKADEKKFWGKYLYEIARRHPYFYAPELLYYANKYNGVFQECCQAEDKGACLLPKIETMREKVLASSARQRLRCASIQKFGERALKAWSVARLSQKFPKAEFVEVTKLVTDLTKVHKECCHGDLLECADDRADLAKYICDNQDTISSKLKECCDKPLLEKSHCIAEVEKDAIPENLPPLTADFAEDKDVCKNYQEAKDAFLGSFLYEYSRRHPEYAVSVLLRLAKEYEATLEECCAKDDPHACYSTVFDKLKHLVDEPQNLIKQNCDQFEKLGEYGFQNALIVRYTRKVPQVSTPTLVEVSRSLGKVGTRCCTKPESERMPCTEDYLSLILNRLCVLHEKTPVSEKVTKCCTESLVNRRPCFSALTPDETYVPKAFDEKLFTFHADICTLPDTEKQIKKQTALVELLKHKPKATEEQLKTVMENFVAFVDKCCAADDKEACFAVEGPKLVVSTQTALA

Row | Compound | composite z-score (Albumin (Bos taurus)) | composite Z-score [1] | composite z-score [2] | composite z-score [3] | composite z-score [4] | composite z-score [5] | composite z-score [6] | composite z-score (Sam68 (KHDRBS1)) | composite z-score [7] | composite z-score [8] | composite z-score [9] | composite z-score [10] | composite z-score [11] | composite z-score [12] | composite z-score [13] | composite z-score [14] | z-score [15] | composite z-score (Lefty1) | composite z-score [16] | z-score [17]
1 | COc1ccc([Si](C)(C)[C@H]2[C@H](CCO)O[C@@]3(C(=O)N(Cc4ccccc4)c4ccc(N5CCCCC5=O)cc43)[C@@H]2C)cc1 | 0.78 | 0.388 (inactive) | -0.0918 | -0.133 | 0.342 | 0.376 | 0.237 | 0.965 | 0.207 | 0.905 | 1.49 | 0.435 | 0.208 | 0.94 | 1.28 | 1.28 | 2.23 | 0.628 | 0.768 | -1.08 (inactive)
2 | COC(=O)[C@@]1(Cc2ccc(OC)cc2)[C@H]2c3cc(C(=O)N4CCCC4)n(CCCNc4ncc(C(F)(F)F)cc4Cl)c3C[C@H]2CN1C(=O)c1ccccc1 | 0.978 | -0.682 (inactive) | 1.09 | 0.787 | 0.516 | 0.97 | 0.213 | 0.313 | 0.269 | 0.878 | 2.65 | 1.14 | 1.1 | 0.768 | 1.12 | -0.167 | -1.51 | 0.337 | 0.626 | 2.54 (inactive)
3 | O=C1NC(=O)C2C1C=CC(C(O)C1CC=CCC1)N2Nc1ccccn1 (stereo not given) | -0.459 | 0.945 (inactive) | 0.137 | -0.0272 | 0.79 | 0.793 | 0.643 | 0.231 | 1.05 | 0.497 | 1.33 | -0.264 | -0.599 | -0.0881 | 0.585 | 0.582 | 0.692 | 0.616 | 0.763 | -1.13 (inactive)
4 | C[N+](C)(C)CCCCCCNC(=O)[C@H]1C[C@H]2C(=O)N[C@@H](Cc3ccccc3)C(=O)N2[C@H]1c1cccc(OCCO)c1 | -0.174 | 0.35 (inactive) | -0.1 | -0.107 | 0.638 | 2.1 | 0.319 | 0.699 | 1.01 | 0.996 | 0.357 | 0.69 | 0.118 | 0.22 | 1.16 | 1.83 | -0.585 | 1.4 | -0.046 | 0.0538 (inactive)
5 | COC(=O)[C@@]1(Cc2ccc(OC)cc2)[C@H]2c3cc(C(=O)N4CCCC4)n(CCSCCO)c3C[C@H]2CN1C(=O)c1ccccc1 | 0.905 | 0.228 (inactive) | 0.211 | 0.0312 | 0.678 | 3.24 | 0.247 | 0.657 | -0.633 | 0.941 | 2.01 | 1.29 | 0.529 | 0.787 | -0.0598 | -0.254 | 0.572 | -0.731 | 1.39 | 0.644 (inactive)
6 | CC(C)(C)OC(=O)CC[C@@]1(C(=O)N2CCCCC2)N=C(c2ccc(OCCCO)cc2)O[C@@H]1c1ccccc1 | 0.962 | -0.317 (inactive) | 0.372 | -0.0659 | 0.781 | 2.59 | 0.796 | 1.29 | -0.409 | 0.719 | 1.87 | 1.25 | 0.744 | 1.02 | 1.09 | 1.04 | 1.09 | 0.501 | 1.27 | -1.73 (inactive)
7 | CO[C@H]1O[C@H](CO)[C@@H](OC(=O)Nc2ccccc2)[C@@H]2OC(=O)[C@@H](Cc3ccc4ccccc4c3)C/C=C/C[C@H](Cc3ccc4ccccc4c3)C(=O)O[C@@H]12 | 0.615 | 1.08 (inactive) | -0.0371 | -0.146 | 0.324 | 1.38 | 0.313 | 1.21 | 0.34 | 0.983 | 0.79 | 1.2 | 1.12 | 0.768 | 0.935 | 0.477 | 0.461 | 0.698 | 0.807 | -1.97 (inactive)
8 | COCCCNC(=O)[C@@]1(CCS(=O)(=O)c2ccccc2)N=C(c2ccc(OCCCO)cc2)O[C@H]1c1ccccc1N=[N+]=[N-] | 0.955 | 0.164 (inactive) | 0.307 | -0.0316 | 0.695 | 3.05 | 0.743 | 1.3 | -0.154 | 1.07 | 0.328 | 1.25 | -0.0191 | 1.02 | 1.3 | 0.786 | -0.341 | 1.27 | 1.01 | -8.3 (active)
9 | O=C1OCC=C[C@H]2OC34C=CCN(CCN5CCOCC5)C(=O)[C@H]3N(CCO)C(=O)[C@@H]4[C@@H]12 (stereo not given in full) | -0.263 | 0.198 (inactive) | -0.0221 | -0.208 | 0.764 | -0.214 | -0.194 | 0.457 | 0.0881 | 0.575 | 0.15 | -0.204 | -0.133 | 0.368 | 0.597 | -0.219 | 0.587 | 1.41 | 0.0315 | -0.602 (inactive)
10 | C=C(C)[C@@H]1CC=C(C(O)C2C=CC3C(=O)NC(=O)C3N2Nc2ccc(Cl)cc2Cl)CC1 (stereo not given in full) | 1 | 0.114 (inactive) | 0.0221 | 0.0032 | 0.708 | 2 | 0.708 | 1.31 | 0.41 | 1.11 | 1.83 | 1.2 | 1.33 | 1 | 1.14 | -0.853 | -1.25 | -0.336 | 1.34 | 0.022 (inactive)
11 | COCCOC(=O)N1C(=O)[C@@]2(c3ccccc31)[C@H](C(=O)N1CCCCCCC1)[C@H]1C(=O)O[C@H](c3ccccc3)[C@H](c3ccccc3)N1[C@@H]2c1ccc(OCCO)cc1 | 0.445 | 10.1 (active) | 2.33 | 1.21 | 1.09 | 5.19 | 1.31 | 1.32 | 1.68 | 1.28 | 3.77 | 1.35 | 4.71 | 1.04 | 1.58 | 1.88 | -1.35 | 1.91 | 1.74 | -0.255 (inactive)
